Screens deposited in PubChem by several laboratories.
Hits are enriched below; roughly 3.3% of the tested compounds scored in any of these assays.
Mcl1-Noxa inh: Mcl-1/Noxa binding inhibitors, primary screen, biochemical, TR-FRET, 1536-well | Induced myeloid leukemia cell differentiation protein Mcl-1 (Homo sapiens), Q07820 | TR-FRET Mcl-1/Noxa peptide binding, 2 h | inhibition, % at 21.7 µM | 220,000 tested, 1.5% active;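 active = compounds that cut the protein-peptide binding signal by more than 50% relative to plate controls in a single-dose test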;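 also: His-tagged Mcl-1 with rhodamine Noxa BH3 peptide and terbium anti-His antibody; 0% = Mcl-1 plus Noxa peptide wells and 100% = peptide-only wells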
Target sequence (Q07820 whole entry, looked up): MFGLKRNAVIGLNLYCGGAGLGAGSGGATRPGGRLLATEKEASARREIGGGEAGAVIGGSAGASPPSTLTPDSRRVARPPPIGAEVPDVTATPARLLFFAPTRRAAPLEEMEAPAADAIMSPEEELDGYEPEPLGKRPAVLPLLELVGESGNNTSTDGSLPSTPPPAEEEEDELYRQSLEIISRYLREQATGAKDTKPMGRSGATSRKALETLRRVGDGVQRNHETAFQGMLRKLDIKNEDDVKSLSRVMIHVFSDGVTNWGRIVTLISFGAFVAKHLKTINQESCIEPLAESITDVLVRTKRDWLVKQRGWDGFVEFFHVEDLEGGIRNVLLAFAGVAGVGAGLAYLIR
eIF4E-4G inh: eIF4E–eIF4G protein interaction inhibitors, primary screen, biochemical, uHTS, TR-FRET, eIF4GI fragment | Eukaryotic translation initiation factor 4E (Mus musculus) + Eukaryotic translation … | TR-FRET eIF4E-eIF4GI(517-606) binding, 2 h | inhibition, % at 21.7 µM | 220,000 tested, 0.37% active | AID 782, 2007;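 also: 0% = full FRET control wells and 100% = background wells lacking eIF4GI fragment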
14-3-3 Bad inh: inhibitors of 14-3-3 zeta/Bad binding, primary screen, biochemical, TR-FRET, bovine 14-3-3 zeta; TR-FRET 14-3-3zeta/Dy647-pBad peptide displacement, 1 h; inhibition, % at 21.7 µM; 220,000 tested, 0.71% active; AID 781, 2007;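 active = inhibition above about 70%, limit read from the data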;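 also: 0% = full 14-3-3 plus peptide FRET controls and 100% = background without 14-3-3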
Target sequence (P63103 whole entry, looked up): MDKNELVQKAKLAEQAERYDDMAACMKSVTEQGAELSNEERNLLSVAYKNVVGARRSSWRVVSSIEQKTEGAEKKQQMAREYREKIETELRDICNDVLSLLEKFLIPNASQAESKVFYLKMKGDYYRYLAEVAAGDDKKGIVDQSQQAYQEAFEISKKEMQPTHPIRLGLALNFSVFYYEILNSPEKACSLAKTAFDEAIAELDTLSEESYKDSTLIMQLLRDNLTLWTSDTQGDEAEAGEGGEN
Bim-Mcl-1: inhibitors of Bim peptide binding to Mcl-1, primary screen, biochemical, bead-based flow cytometry, multiplex | Induced myeloid leukemia cell differentiation protein Mcl-1 (Homo sapiens), Q07820 | Bim peptide-Mcl-1 binding | inhibition, % at 10 µM | 190,000 tested, 0.1% active | AID 1009, 2008; in the data active = inhibition above about 40%;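 also: 0% = no compound tracer wells and 100% = peptide blocker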
NCF1 inh: p47phox/p22phox peptide binding inhibitors, primary screen, biochemical, uHTS, NADPH oxidase regulatory subunit | fluorescence polarization, 2 h | 220,000 tested, 0.53% active | inhibition, % at 24.7 µM;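 also: 0% = p47phox with labelled peptide and 100% = labelled peptide alone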
Mcl1 Bid PPI: Mcl-1/Bid binding inhibitors, primary screen, biochemical, TR-FRET, 1536-well; Induced myeloid leukemia cell differentiation protein Mcl-1 (Homo sapiens), Q07820; TR-FRET Mcl-1/Bid-Dy647 peptide binding; inhibition, % at 21.7 µM; 220,000 tested, 0.97% active;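 active = compounds that cut the binding signal by more than half at the single screening dose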;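 also: His-tagged Mcl-1 with europium anti-His antibody binding Bid BH3 peptide; 0% = Mcl-1 plus peptide wells and 100% = peptide-only wells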
* marks the source's active call; other numbers are inactive results; / = no result shown; + = active, no number; [ ] = dose if it differs, or a comment.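 The calls were made as follows, unless noted: active = inhibition above about 30% (limit read from the data); inactive = the rest.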

SMILES	Mcl1-Noxa inh	eIF4E-4G inh	14-3-3 Bad inh	Bim-Mcl-1	NCF1 inh	Mcl1 Bid PPI
CC1(C)OC1COc1c2ccoc2cc2oc(=O)ccc12 (centres undefined)	5	3	1	0	3	-37
Cc1sc(N)c(C(=O)c2ccccc2)c1C	10	-3	-15	0	-20	-47
CCC(CC)C(=O)Nc1cccc(SC)c1	-3	1	14	18	3	-10
Cc1ccc(C(=O)Oc2ccc(-c3nccc(-c4ccccn4)n3)cc2)cc1	-53	-6	15	-3	11	55*
O=C(Oc1ccc(-c2nccc(-c3ccccn3)n2)cc1)c1cccc(C(F)(F)F)c1	-10	-16	-16	-2	-2	5
COc1cc2ncc(C(=O)c3ccccc3)c(N3CCN(Cc4ccccc4)CC3)c2cc1OC	7	-3	6	/	-15	-27
O=C(NCCSCc1ccccc1)c1ccc(C2SCC(=O)N2Cc2ccccc2)cc1 (centres undefined)	9	-9	0	2	-27	-34
CCOc1ccc(Cn2c(=O)sc3ccccc32)cc1OC	6	4	5	/	-6	-22
Cn1c(=O)c2c(nc(N/N=C/c3ccc(OC(=O)c4ccco4)cc3)n2Cc2ccc(F)cc2)n(C)c1=O	48	11	53	-10	9	59*
CCC1ON(c2ccccc2)C2c3nc4ccccc4n3CC12 (centres undefined)	-4	0	-2	/	-5	-20
CCCNC(=O)c1ccc2c(=O)c(O)c(-c3ccc(F)cc3)[nH]c2c1	-72	98*	-4	/	-12	-101
CN(C)c1ccc(-c2nn3c(-c4ccc(Cl)cc4Cl)nnc3s2)cc1	87*	1	67	-5	22	93*
O=c1c2ccccc2nc2n1CCC2	41	94*	94*	-3	2	96*
O=C(CSc1nnc(-c2ccco2)o1)c1ccc([N+](=O)[O-])cc1	11	93*	-5	/	-12	-44
O=C(O)COc1ccc(/C=C/c2nc3ccc([N+](=O)[O-])cc3s2)cc1	21	3	-1	/	-18	-8
O=C(Cn1c2ccccc2c(=O)c2ccccc21)N/N=C/c1cc([N+](=O)[O-])ccc1N1CCCCC1	43	-1	70	-8	2	67*
CCC(CC)NC(=O)COc1ccc(OC)cc1C=O	-11	4	-6	-1	-3	-7
O=C(O)C1CC(c2ccccc2F)=NO1 (centres undefined)	12	48*	11	1	-9	-12
CC(=O)Nc1ccc(Nc2nc(C)nc3c2oc2ccccc23)cc1	4	2	-1	1	-11	-23
CN1C(=O)C(Cl)(Cl)C(=O)c2ccccc21	48	20	54	-9	10	-44
COc1cc(C(=O)NCCN2C(=O)S/C(=C\c3ccc(F)cc3)C2=O)ccc1OCC(=O)N1CCOCC1	-6	-3	0	/	0	-4
O=C(CN1C(=O)C2CCCCN2C(=O)c2ccccc21)Nc1ccc(F)cc1 (centres undefined)	15	-2	-3	0	6	1
C/C=C/C=C\C(=O)Nc1cccc(C2=NOC3(C2)C[C@@H](C(N)=O)N(C(=O)/C(C)=C/C)C3)c1 (some centres undefined)	6	-5	-8	/	-3	-35
CC12CCC(C(=O)N3CCN(Cc4ccccc4)CC3)(OC1=O)C2(C)C (centres undefined)	-3	4	-7	-1	32*	-14
O=C(O)C1=C[C@@H](C2CCCCC2)C[C@@H](OCCCCO)O1	-2	2	37	1	-7	-11
SMILES	Mcl1-Noxa inh	eIF4E-4G inh	14-3-3 Bad inh	Bim-Mcl-1	NCF1 inh	Mcl1 Bid PPI
CCOC(=O)NN1C(=O)c2ccccc2NC1c1ccc(OC)cc1OC (centres undefined)	11	-4	-22	0	-1	-37
N#C/C(=C\c1ccc([N+](=O)[O-])o1)c1nc2ccccc2[nH]1	39	-6	25	0	-29	-20
Cc1ccc(/C=c2/sc3nnc(-c4ccccc4Cl)n3c2=O)o1	39	1	5	-5	-32	-22
CC1CCN(c2ccc(NC(=O)Cc3ccccc3)cc2)CC1	87*	6	0	0	2	-12
Cc1nn(-c2ccccc2)c(Cl)c1C1C(C#N)=C(N)Oc2c1c(C)nn2-c1ccccc1 (centres undefined)	60*	5	-5	-2	-3	-26
CCSc1ccc(-c2ccc(C)cc2)nn1	10	4	3	0	37*	0
Cc1ccc(/C=c2\sc3nc(-c4ccccc4Br)nn3c2=O)o1	79*	12	-10	9	-112	62*
CC(C)Nc1nnc(SC(C)C(=O)Nc2ccc(Cl)cn2)s1 (centres undefined)	11	2	-18	-5	-3	-5
Cc1ccc([N+](=O)[O-])cc1-c1ccc(/C=C(\C#N)c2[nH]nc(N)c2C#N)o1	68*	0	72*[fluorescence artefact?]	-11	38*	79*
CC(=O)Nc1cccc(OCCCNC(=O)c2ccc(C(C)(C)C)cc2)c1	13	-1	-2	/	-12	-9
Cc1cc(C)n2nc(CC(=O)NCc3ccccc3Cl)nc2n1	21	1	9	-7	-11	3
Cn1cccc1CC(=O)N/N=C/c1ccc(Cl)c([N+](=O)[O-])c1	1	-1	-4	/	-11	-125
C/C(=N/NC(=O)c1ccco1)c1ccc(NC(=O)c2ccc(F)cc2)cc1	12	17	8	-26	-3	-21
O=C(CCSCCC(=O)NCC1CCCO1)NCC1CCCO1 (centres undefined)	3	1	12	0	-6	-37
O/N=C/c1cc(Cl)ccc1OCc1cccc2ccccc12	-4	5	1	-5	-27	-31
CCN(CC)S(=O)(=O)c1cc(NC(=O)CSc2nnc(-c3cccs3)o2)ccc1C	9	0	-1	-14	52*	-14
CC(=O)N1c2ccccc2C2(O)N=C(C)SC12 (centres undefined)	55*	23	-35	-6	20	-24
COc1ccc(NC(=O)CN2CCOCC2)cc1	-3	-2	73*	-3	-7	71*
O=C(CCc1nnc(CCC2CCCCC2)o1)NCCc1cccnc1	-1	0	-7	-3	-10	-15
CC12CCC(C(=O)N3CCCCCC3)(OC1=O)C2(C)C (centres undefined)	-5	-11	-12	0	-16	-23
